Hits are enriched below; roughly 2.4% of the tested compounds scored in any of these assays.
POLB inh = DNA polymerase beta (human) inhibition; P06746; Pol beta primer extension/strand displacement, fluorescence kinetic; Potency, µM (highest dose often 114 µM), for the others: at the top dose activity change, negative = inhibition, usual class: inhibitors; actives 1.3% (n = 340,000); AID 485314; further: on the % scale 0 is the no-effect control and ±100 the full control effect
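Preincubation: enzyme (10 nM) with compound, 15 min, RT. Reaction: substrate added to 50 nM final. Reads: 0 and 10 min. Analysis: normalized, Hill fit.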
Pol eta inh = DNA polymerase eta (human) inhibition; Q9Y253; AID 588591; recombinant Pol eta, fluorescent DNA replication assay; actives 1.2% (n = 390,000); Potency, µM (titrated, usually from 114 µM), for inactives: at the top dose activity change, negative = inhibition, usual class: inhibitors; further: on the % scale 0 is the no-effect control and ±100 the full control effect
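Pol eta (10 nM) was preincubated with compounds for 15 min at room temperature, after which fluorescent replication substrate (50 nM final) was added to start the reaction. Fluorescence was read kinetically at 0 and 10 min.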
POLK inh = blocks human DNA polymerase kappa activity | Q9UBT6 | purified Pol kappa, fluorescent DNA synthesis assay, 10 min | Potency, µM (doses to about 107 µM), inactives show top-dose activity, negative = inhibition, hits mostly inhibitors | actives 0.53% (n = 400,000); further: on the % scale 0 is the no-effect control and ±100 the full control effect
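Fluorescent qHTS in 1536-well format: enzyme (10 nM) and compound sat 15 min at room temperature before 50 nM substrate (final) was added. Signal taken at 0 and 10 min; no-enzyme buffer wells were negative controls.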
WRN helicase inh = blocks human WRN helicase. Potency, µM (top dose mostly 114 µM), for inactives: at the highest dose activity change, negative = inhibition, hits mostly inhibitors. Q14191. WRN helicase unwinding, fluorescent forked duplex, kinetic. actives 0.46% (n = 360,000); further: on the % scale 0 is the no-effect control and ±100 the full control effect; nearly all actives have a fitted effect of over 55% in size
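Enzyme (20 nM final) and test compound sit together 15 min at room temperature before substrate addition. Substrate is a single-forked duplex oligonucleotide (100 nM) labelled with fluorophore and quencher, with 2 mM ATP; helicase unwinding raises red fluorescence, read kinetically.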
FEN1 inhibitor = inhibitors of human flap endonuclease 1; actives 0.35% (n = 390,000); Potency, µM (series often up to 114 µM), without a hit: top-dose activity change, negative = inhibition, usual class: inhibitors; Recombinant FEN1 flap cleavage, fluorescence, 15 min; AID 588795; further: on the % scale 0 is the no-effect control and ±100 the full control effect; nearly all actives have a fitted effect of over 65% in size
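In this screen, 50 nM flap DNA substrate was added to 10 nM FEN1 pretreated with compound for 15 min at room temperature; cleavage was followed with reads at 0 and 15 min, and Hill fitting gave concentration–response parameters.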
POLI inh = inhibitors of human DNA polymerase iota; Q9UNA4; Pol iota fluorescent replication assay, 10 min; Potency, µM (series often up to 115 µM), for inactives: at the top dose activity, negative = inhibition, hits mostly inhibitors; actives 1% (n = 390,000); AID 588590
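Pol iota at 10 nM preincubated 15 min with compounds at room temperature; reaction started with fluorescent substrate, 50 nM final. Fluorescence read kinetically at 0 and 10 min; buffer-only wells as negative control.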
The depositor's hits bear a star; u = inconclusive; x = no result given; [ ] = dose if it differs, or a comment. The call rests on the fitted dose curve; in most records, active means well fitted curve in the direction sought with a large enough effect; inconclusive means small, poorly fitted or top-dose-only effect, or another doubt; inactive means no such curve, though single readings can be large; an effect the other way counts as inactive or inconclusive. Potency means the concentration at half of the fitted maximal effect.

SMILES	POLB inh	Pol eta inh	POLK inh	WRN helicase inh	FEN1 inhibitor	POLI inh
O=C(CCC1CCCC1)NNC(=O)c1cc2ccccc2cc1O	50µM*	-14%	-5%	-10%[57.1 µM]	-11%	u
O=C(O[C@@H]1OC2COC(=O)c3cc(O)c(O)c(O)c3-c3c(cc(O)c(O)c3O)C(=O)O[C@@H]([C@H]1O)[C@@H]2O)c1cc(O)c(O)c(O)c1	0.16µM*	-99%	-99%	u	0.71µM*	u
COc1ccc(NC(=O)c2cc(-c3ccccc3Cl)on2)cc1OC	16%	-4%	u	-23%	u	79µM*
COc1cc(C(=O)OCC(=O)NC2CCS(=O)(=O)C2)c([N+](=O)[O-])cc1OC (stereo not given)	22%	-3%	2%	1%	-1%	124%
N#Cc1c(NC(=O)C2CC=CCC2C(=O)O)sc2c1CCCCCC2 (stereo not given)	18µM*	u	-27%	-33%[57.1 µM]	-4%	-12%
C/C(=N/Nc1ccccc1C(=O)O)c1cccs1	33%	-17%	-20%	-13%	3%	-17%
CCC(CC)C(=O)Nc1cccc(C(=O)NCc2ccco2)c1	3.2µM*	u	u	-19%[57.1 µM]	0%	40µM*
C#CCOCCOCCOCCNc1nc(N2CCN(C(=O)[C@H](Cc3ccc(O)cc3)n3cc([C@@H](N)C(C)CC)nn3)CC2)nc(N2CCN(C(=O)[C@H](Cc3cc4ccccc4[nH]3)n3cc([C@@H](N)CC(C)C)nn3)CC2)n1 (stereo not given in full)	28µM*	-10%	3%	-36%	-11%	79µM*
NC1CCc2ccc([N+](=O)[O-])cc21 (stereo not given)	x	x	-6%	x	-9%	3%
Cc1cc(-c2ccccc2)nc(Nc2nc3c(C)cccc3c(=O)[nH]2)n1	x	45µM*	-3%	-4%	17%	17%
Cc1cc(C)n2nc(SCC(=O)Nc3ccccc3)nc2n1	2%	-6%	-4%	-7%	15%	u
OC[C@@H]1OC(O)[C@@H](O)[C@H](O)[C@@H]1O (stereo not given in full)	x	x	5%[60.1 µM]	x	x	x
Cc1ccc(C(C[N+](=O)[O-])c2c(C)[nH]n(-c3ccccc3)c2=O)cc1 (stereo not given)	28%	-9%	2%	u	-5%	1.1µM*
CCOC(=O)c1sc(=S)n(-c2ccccc2)c1NC(C)=O	-1%	-13%	-18%	u	79µM*	u
CCOC(=O)c1c(NC(C)=O)sc2c(OCC(O)CNC(C)(C)C)c(Br)ccc12 (stereo not given)	0%	-18%	-14%	47%	22µM*	u
Cn1cnnc1Sc1ccc(/C=C/C(=O)c2ccc(O)cc2)cc1[N+](=O)[O-]	39%	50µM*	-10%	-18%[57.1 µM]	u	u
Cc1ccc(N(CC(=O)Nc2ccc(Br)c(C)c2)S(=O)(=O)c2cccs2)cc1	-2%	-5%	-7%	x	-16%	-5%
COc1ccccc1CNC(=O)CN1N=C(c2ccccc2)CCC1=O	u	-15%	-5%[60.1 µM]	x	19%	6%
CC[N+](CC)(CC)CC[C@](O)(c1ccccc1)C1CCCCC1	x	x	-9%[19.4 µM]	x	x	x
CC1=NN(c2ccccc2)C(=O)/C1=C\c1ccc(Br)s1	1%	89µM*	-18%	-13%[11.6 µM]	u	u
NC1=C(Br)C(=O)c2ncccc2C1=O	x	18µM*	-4%	u	-12%	11µM*
COc1ccc(N(CC(=O)N2CCc3ccccc3C2)S(=O)(=O)c2ccc(C)cc2)cc1Cl	-11%	-10%	-20%	x	-9%	-11%
Cc1c(N)c(C(C)(C)C)cc(C(C)(C)C)c1[N+](=O)[O-]	0%	u	-15%	-5%	-5%	-25%
O=C1/C(=C\c2cccc(O)c2)SC(=S)N1Cc1ccccc1	8%	-16%	-9%	-8%	-25%	-17%
Cc1ccc(C)c(NC(=O)Cn2c(=O)n(CCC(C)C)c(=O)c3cccnc32)c1	-14%	-11%	-5%	x	5%	25%
SMILES	POLB inh	Pol eta inh	POLK inh	WRN helicase inh	FEN1 inhibitor	POLI inh
O=C(C1CCCCC1)N(Cc1cccnc1)c1nc2c(F)cccc2s1	-26%	-23%	-15%[60.1 µM]	x	-10%	4%
Oc1c(Cl)cc(Cl)cc1/C=C/c1ccc2cccc(O)c2n1	28µM*	-28%	-15%	-23%	-25%	23%
CCSc1ncc(Cl)c(C(=O)Nc2sc3c(c2C(=O)OC)CCCC3)n1	x	x	-12%	x	14%	26%
CC(=O)Nc1ccc(-c2ccc(NC(C)=O)c(O)c2)cc1O	u	35µM*	u	-17%[11.6 µM]	-1%	u
Cc1ccc(C(=O)N/C(=C/c2ccco2)C(=O)O)cc1	2%	-10%	-18%	-31%[57.1 µM]	-6%	6%
Cc1c(OCC(=O)N[C@H](C(=O)O)c2ccccc2)ccc2c3c(c(=O)oc12)CCCC3	u	56µM*	u	-6%[11.6 µM]	-10%	u
COc1ccccc1CCNC(=O)C(C)Sc1nc(-c2ccccc2)cc(C(F)(F)F)n1 (stereo not given)	0%	-6%	-16%	x	-3%	-4%
CCC1CCc2c(sc(NC(=O)C3c4ccccc4Oc4ccccc43)c2C(=O)OC)C1 (stereo not given)	16%	-11%	-3%	x	-16%	-4%
O=C(O)c1ccccc1NS(=O)(=O)c1cccc(-n2sc3ccccc3c2=O)c1	u	50µM*	-35%	11µM*	89µM*	25µM*
CCOC(=O)c1cccc(NC(=O)c2cc3ccccn3n2)c1	-1%	-14%	0%	x	-4%	36%
CCC(C)[C@H](NC(=O)C1CCC(CNC(=O)[C@@H]2CCCN2C(=O)OC(C)(C)C)CC1)C(=O)O (stereo not given in full)	0.22µM*	7%	2%	0%	-7%	-1%
Cc1ccccc1N=Cc1cccc(O)c1O	3.5µM*	u	10µM*	11µM*	50µM*	u
COc1ccc2nc(N/C(N)=N/C(=S)Nc3cccc(C)c3)nc(C)c2c1	40%	-13%	-11%	33%	u	3%
Cc1ccc(C)c(Nc2nn3c(=O)c4ccc(C(=O)NCc5cccs5)cc4nc3s2)c1	11µM*	u	4%[60.1 µM]	x	-26%	-10%
CC12CN3CC(C)(CN(C1)C3c1c[nH]c3ccccc13)C2=O (stereo not given)	2%	-16%	-2%	-18%[57.1 µM]	-1%	83%
CCc1cccc(CC)c1NC(=O)C(Cc1ccccc1)NS(=O)(=O)c1cccc2nsnc12 (stereo not given)	38%	0%	-12%	x	-10%	11%

Bioassay records from PubChem BioAssay.
